# HEK293 tox: cytotoxic in the GLP-1 receptor inverse agonist counter-screen; HEK293 cAMP-luciferase reporter cells, luminescence, 24 h; Potency, µM (top dose mostly 38.3 µM), without a hit: top-dose activity change, negative = inhibition, usual class: inhibitors; 410,000 tested, 0.13% active; AID 624418;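 also: loss of luciferase light is scored as toxicity; potency is read from the fitted curve at half-maximal effect; % is scaled to controls: 0 for no effect and ±100 for the full control effect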
#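 Luminescence readout: signal drop marks cytotoxicity. Plated cells grew 12 h at 37 °C, 5% CO2, received 23 nL compound for 24 h, then got luciferase reagent, read after 12 min at RT.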
# GLP-1R inv ag: acts as inverse agonist at human GLP-1 receptor; Potency, µM (highest dose often 38.3 µM), inactives show top-dose activity change, negative = inhibition, hits mostly inhibitors; HEK293 GLP-1R CRE-luciferase, luminescence, 24 h; GLP-1R form is constitutively active; 410,000 tested, 1.6% active; also: potency is read from the fitted curve at half-maximal effect; % is scaled to controls: 0 for no effect and ±100 for the full control effect; nearly all actives have a fitted effect of over 55% in size
#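 Cells are plated, allowed 12 hours at 37 deg C, then treated with compounds for 24 hr before luciferase detection reagent is added and luminescence is read after 12 min at room temperature. The HEK293 line carries constitutively active GLP-1R with a cAMP-responsive reporter.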
# GLP-1R agonist: activates the human GLP-1 receptor; AID 624172; HEK293 GLP-1R CRE-luciferase, luminescence, 4-6 h; cells express a hypersensitive GLP-1R form; 380,000 tested, 0.007% active; Potency, µM (doses to about 45.6 µM), for inactives: at the highest dose activation, hits mostly activators; also: potency is read from the fitted curve at half-maximal effect; % of control where 0% means no effect
# LDHA block: blocks human lactate dehydrogenase A; P00338; purified LDHA, NADH/diaphorase-resazurin fluorescence; active compounds read low; activity change, % (values are at about 110 or 230 µM); 480,000 tested, 0.15% active; AID 1347041; in the data active = activity change below about -30%; inconclusive = mostly about -25% to -30%;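 also: plate controls were DMSO wells for no effect and wells without enzyme for full effect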
#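 LDH5 2 nM; NADH 0.06 mM, pyruvate 0.2 mM; 200 mM Tris pH 7.4, EDTA, Tween-20; 5 min RT. Detection: diaphorase 0.133 mg/mL + resazurin 37 µM, fluorescence ex540/em590 at 0 and 20 min; normalized to enzyme-free and DMSO wells.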
# ClpP mod: qHTS Assay for Activators of ClpP; 340,000 tested, 1.9% active; purified B. subtilis ClpP, FRET peptide cleavage, 20 min; ATP-dependent Clp protease proteolytic subunit (Bacillus subtilis (strain 168)), P80244; Potency, µM (titrated, usually from 57.5 µM), for the others: at the highest dose activity change, negative = active; AID 651965, 2013; active = well fitted falling curve with a large enough effect; inconclusive = small, poorly fitted or top-dose-only effect; inactive = no such curve, though single readings can be large or run the other way; also: potency is read from the fitted curve at half-maximal effect; the source files actives as falling curves though it sought activators and does not explain the sign; nearly all actives have a fitted effect of over 65% in size
# Target sequence (P80244 whole entry, looked up): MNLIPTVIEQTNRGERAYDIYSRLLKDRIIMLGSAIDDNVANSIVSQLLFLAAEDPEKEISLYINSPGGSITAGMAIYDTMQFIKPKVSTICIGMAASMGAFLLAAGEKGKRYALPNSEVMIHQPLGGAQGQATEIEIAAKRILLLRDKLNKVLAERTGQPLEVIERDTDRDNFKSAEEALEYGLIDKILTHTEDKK
#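 FRET quenching reversal measured ClpP activation: 10 microg/mL B. subtilis ClpP at pH 8 with the FRET-FV decapeptide, read at 430 nm after 320 nm excitation. The 20-min minus 0-min signal was scaled between DMSO/no-enzyme wells and ADEP (5.8 microM final).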
# p53 reactivator: mutant p53 re-activation in reporter cells; AID 504706; H1299 p53-A138V BP100-luciferase reporter, luminescence, 24 h; 320,000 tested, 0.063% active; Potency, µM (highest dose often 92.2 µM), for inactives: top-dose activity change, positive = activation, most hits filed as activators; also: potency is read from the fitted curve at half-maximal effect; % of control where 0% means no effect; nearly all actives have a fitted effect of over 45% in size
#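 p53-null H1299 cells stably carrying temperature-sensitive p53-A138V and a BP100-luciferase reporter were pinned with compounds (4-point, 1:5 series) and held 24 hrs at 37 deg C. Luminescence was read 10 min after detection reagent.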
# Starred values were filed as active, the others as inactive; ? = inconclusive; · = no result given; ! = not active in a repeat; [ ] = dose if it differs, or a comment. Only some compounds are listed: those with a hit (about 2.9% of all), similar ones and a draw of the others. Unless noted, calls follow the shape of the dose curve; as a rule, active = well fitted curve in the direction sought with a large enough effect; inconclusive = small, poorly fitted or top-dose-only effect, or another doubt; inactive = no such curve, though single readings can be large; an effect the other way counts as inactive or inconclusive.
SMILES,HEK293 tox,GLP-1R inv ag,GLP-1R agonist,LDHA block,ClpP mod,p53 reactivator
CCOC(=O)c1c(C2COc3ccccc3O2)csc1NC(=O)c1ccccc1 (centres undefined),4%,-7%,-4%,-4,14µM*,1%
O=c1cnn(Cc2ccc(Cl)c(Cl)c2)c2ccccc12,?,?,15%,-3,·,-6%
O=C1c2cccc3cccc(c23)C(=O)N1c1cccnc1,-15%,3%,1%,4,16µM*,4%
O=C(Nc1ccccc1N1CCCC1)C1CCN(S(=O)(=O)c2ccccc2C(F)(F)F)CC1,8%,?,0%,3,-6%,3%
CC(N=Cc1cccc(O)c1O)c1ccccc1 (centres undefined),-20%,23%,-2%,66,-2%,?
Cc1csc(NC(=O)c2ccco2)n1,11%,0%,0%,-9,22µM*,-6%
COc1cc(CNC2CCCCCCC2)cc(Br)c1OCC#N,?,?,-4%,-12,-2%,-3%
O=C(Nc1nc(-c2ccc(Cl)s2)cs1)C1CC1,·,·,·,-34*,·,·
COCCCNC(=O)c1c[nH]c2ccc(S(=O)(=O)N3CCC4(CC3)OCCO4)cc2c1=O,22%,12%,-1%,-4,·,-2%
CCOc1ccc(C(=O)O/N=C(\N)c2ccccn2)cc1,?,2.5µM*,-8%,-3,0%,-18%
Cc1cc(N2CCC(C)CC2)nc2ccc(N3C(=O)CCC3=O)cc12,4%,7%,6%,-4,40µM*,6%
Cc1ccn(S(=O)(=O)c2ccc3oc(=O)ccc3c2)n1,-2%,11%,3%,-7,·,-5%
Cc1cc(C(=O)NCc2cc(C)n(C)n2)sc1-c1ccccc1,-8%,-1%,10%,2,25µM*,20%
COc1ccc(CNC(=O)C(c2ccc(C)o2)N(C(=O)c2csnn2)c2ccc(C(C)C)cc2)cc1 (centres undefined),-7%,10µM*,-3%,0,1%,0%
O=S(=O)(Nc1ccc(Cc2ccncc2)cc1)c1ccc(Cl)c(Cl)c1,10µM*,-1%,1%,15,-2%,2%
O=C(Nc1ccccc1O)c1csc2c1CCCC2,16%[0.307 µM],-4%[0.307 µM],3%,-12,-1%,8%
CC(C)c1ccc(NC(=O)NC(C)c2ccc3c(c2)OCO3)cc1 (centres undefined),-23%,?,-5%,-6,-3%,-2%
Cc1ccc(S(=O)(=O)N2CCN(c3ccc([N+](=O)[O-])c4cccnc34)CC2)cc1,-19%,74%,13%,-31*!,-12%,-14%
COc1ccccc1NC(=S)N/N=C1\CC(C)(C)Oc2ccc(O)cc21,?,?,19%,-6,25µM*,-1%
CC(=O)NC1(C(Cl)(Cl)Cl)Oc2ccccc2O1,-19%,-5%,1%,-3,1%,10%
Cc1nn(-c2ccccc2)c2sc(C(=O)NC3CCCCC3)cc12,-4%,-3%,5%,2,?,2%
CCN1CCN(c2ccc(S(=O)(=O)N3CCCCC3)cc2NC(=O)/C=C/c2ccc(OC(F)F)cc2)CC1,?,7.1µM*,-1%,-4,-6%,27%
COc1cc(Cl)c(C)cc1NC(=O)NC1COc2ccccc2C1 (centres undefined),4%,-28%,·,-10,-6%,·
COc1ccc(OC)c(-n2c(N)c(C(=O)NCC3CCCO3)c3nc4ccccc4nc32)c1 (centres undefined),34%,?,19%,4,18µM*,-4%
COc1c(O)ccc(/C=N/NC(=O)c2ccc3c(c2)OCCO3)c1[N+](=O)[O-],-8%,41%,17%,-2,·,18%
